Numbering of substitutions follows the chain as printed.

What all share (assay): protein-binding microarray (PBM); PBM: ~300 nM protein, 6 mM HEPES pH 7.8, 80 mM KCl, 0.5 mM EDTA, 0.5 mM EGTA, 6% glycerol, 35 ng/ul poly-dIdC, 1% milk, 1 h, room temperature; Ap Aiptasia and Nv Nematostella (sea anemones) / Co Capsaspora / Aq Amphimedon (sponge) / Dm Drosophila / Hu human; RHD is the Rel homology domain; high values mean tight binding
Common to all, as to settings: dsDNA, one strand shown

For one assay, the target named is T1, GST-Ap-NF-kB RHD (Exaiptasia pallida (Aiptasia), UniProt A0A913YAJ5 2-422).
T1 sequence: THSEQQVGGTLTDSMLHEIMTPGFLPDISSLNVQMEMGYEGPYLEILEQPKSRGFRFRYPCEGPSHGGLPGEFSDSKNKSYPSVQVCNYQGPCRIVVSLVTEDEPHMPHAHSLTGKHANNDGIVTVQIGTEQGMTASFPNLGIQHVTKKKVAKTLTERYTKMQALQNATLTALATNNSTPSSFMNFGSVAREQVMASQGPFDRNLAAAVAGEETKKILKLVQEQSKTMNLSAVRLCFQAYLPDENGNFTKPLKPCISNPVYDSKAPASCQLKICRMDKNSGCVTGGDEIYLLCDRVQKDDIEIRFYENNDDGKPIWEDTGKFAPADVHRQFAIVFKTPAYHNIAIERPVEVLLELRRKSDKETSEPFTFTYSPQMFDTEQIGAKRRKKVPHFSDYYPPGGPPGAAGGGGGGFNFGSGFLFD

The target in assay [1] is T2, GST-Nv-NF-kB (Ser allele) (Nematostella vectensis, UniProt A7UNT2 2-411).
T2 sequence: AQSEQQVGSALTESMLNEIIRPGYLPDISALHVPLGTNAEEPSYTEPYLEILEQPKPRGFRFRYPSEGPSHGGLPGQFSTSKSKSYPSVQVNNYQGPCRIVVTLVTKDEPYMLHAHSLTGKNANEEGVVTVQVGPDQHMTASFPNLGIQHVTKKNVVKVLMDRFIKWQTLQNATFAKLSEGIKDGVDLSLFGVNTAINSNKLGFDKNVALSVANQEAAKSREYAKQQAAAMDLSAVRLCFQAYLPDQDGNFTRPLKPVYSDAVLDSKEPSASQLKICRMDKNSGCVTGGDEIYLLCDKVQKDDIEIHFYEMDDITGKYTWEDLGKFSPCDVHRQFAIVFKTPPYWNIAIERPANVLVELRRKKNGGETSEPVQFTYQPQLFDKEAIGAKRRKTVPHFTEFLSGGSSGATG

The target in a further assay is T3, GST-Dm-Relish (Drosophila melanogaster, UniProt Q94527 99-473).
T3 sequence: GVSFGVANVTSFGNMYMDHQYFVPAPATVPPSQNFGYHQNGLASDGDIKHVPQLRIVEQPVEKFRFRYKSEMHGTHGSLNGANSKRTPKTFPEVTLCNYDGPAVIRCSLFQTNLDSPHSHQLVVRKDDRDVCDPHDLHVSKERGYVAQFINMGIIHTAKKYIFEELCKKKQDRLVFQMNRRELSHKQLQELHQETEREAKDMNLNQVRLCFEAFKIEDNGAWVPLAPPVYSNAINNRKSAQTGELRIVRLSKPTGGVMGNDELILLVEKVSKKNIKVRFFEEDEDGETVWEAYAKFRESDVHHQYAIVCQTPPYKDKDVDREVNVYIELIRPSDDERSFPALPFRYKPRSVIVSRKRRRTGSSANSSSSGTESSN

For a further assay, the target named is T4, GST-Aq-NF-kB (Amphimedon queenslandica, UniProt A9Y5G7 2-389).
T4 sequence: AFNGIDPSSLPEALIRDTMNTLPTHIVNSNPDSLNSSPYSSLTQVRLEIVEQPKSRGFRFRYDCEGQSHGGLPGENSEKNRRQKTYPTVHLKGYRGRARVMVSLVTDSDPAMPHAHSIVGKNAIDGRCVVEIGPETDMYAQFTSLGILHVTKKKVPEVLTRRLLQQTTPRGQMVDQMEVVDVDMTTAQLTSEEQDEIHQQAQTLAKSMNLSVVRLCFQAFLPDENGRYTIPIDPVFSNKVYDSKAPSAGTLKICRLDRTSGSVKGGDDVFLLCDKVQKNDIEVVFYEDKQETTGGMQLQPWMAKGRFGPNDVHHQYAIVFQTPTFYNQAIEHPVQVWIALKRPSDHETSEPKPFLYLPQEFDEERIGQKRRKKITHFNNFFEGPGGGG

In a further assay the target is GST-Hu-p50 (Homo sapiens, UniProt P19838 7-356).
For assay [2], the target named is T5, GST-Nv-NF-kB (Cys allele) (Nematostella vectensis, UniProt E5G601 2-411).
T5 sequence: T2 sequence with R21Q, S66C, N207S, Q215E, A217V, K225E, E268A, E399D

For a further assay, the target named is T6, GST-Co-NF-kB (Capsaspora owczarzaki, UniProt F1ARL5 200-546).
T6 sequence: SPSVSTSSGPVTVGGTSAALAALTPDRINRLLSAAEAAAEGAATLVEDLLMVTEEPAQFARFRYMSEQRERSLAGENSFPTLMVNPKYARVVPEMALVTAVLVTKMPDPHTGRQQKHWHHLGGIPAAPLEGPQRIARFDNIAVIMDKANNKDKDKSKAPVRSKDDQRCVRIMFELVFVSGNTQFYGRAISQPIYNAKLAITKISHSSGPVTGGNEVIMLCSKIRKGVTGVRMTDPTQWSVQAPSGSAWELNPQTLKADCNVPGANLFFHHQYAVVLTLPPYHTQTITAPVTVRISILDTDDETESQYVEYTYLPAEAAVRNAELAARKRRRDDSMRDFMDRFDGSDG

Chain of GST-Hu-p50 (P19838 7-356): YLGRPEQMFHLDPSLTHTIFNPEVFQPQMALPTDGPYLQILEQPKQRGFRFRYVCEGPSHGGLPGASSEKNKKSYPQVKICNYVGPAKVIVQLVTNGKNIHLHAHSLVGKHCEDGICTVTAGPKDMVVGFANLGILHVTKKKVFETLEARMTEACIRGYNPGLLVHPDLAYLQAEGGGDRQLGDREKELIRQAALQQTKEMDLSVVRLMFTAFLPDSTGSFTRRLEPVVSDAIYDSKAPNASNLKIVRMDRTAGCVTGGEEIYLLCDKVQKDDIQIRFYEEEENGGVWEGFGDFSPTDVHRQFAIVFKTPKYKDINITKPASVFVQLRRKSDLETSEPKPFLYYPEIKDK

Regarding “CCGATTAACATCACGGAAATACCTGATGTTAATCGGGTCTTGATTCGCTTGACGCTGCTG”, the binding signal in the assay with GST-Ap-NF-kB RHD turned out to be 1.01 z-score; in assay [1], 1.39 z-score; with GST-Dm-Relish, 2.56 z-score; with GST-Aq-NF-kB, 4.47 z-score; with GST-Hu-p50, 1.12 z-score.

As to “CCGATTAACATCAGGAGACCCCCTGATGTTAATCGGGTCTTGATTCGCTTGACGCTGCTG”, the binding signal was determined as 5.3 z-score in the assay with GST-Ap-NF-kB RHD; 3.64 z-score in assay [2]; 1.61 z-score with GST-Co-NF-kB; 5.66 z-score with GST-Dm-Relish; 6.55 z-score with GST-Aq-NF-kB; 4.1 z-score with GST-Hu-p50.

On to “CCGATTAACATCAATCCACCCCCTGATGTTAATCGGGTCTTGATTCGCTTGACGCTGCTG”, for which the binding signal with GST-Ap-NF-kB RHD stood at 3.95 z-score; in assay [2] it was 3.33 z-score; in the assay with GST-Co-NF-kB, 4.65 z-score; with GST-Dm-Relish, 2.99 z-score; in the assay with GST-Aq-NF-kB, 3.63 z-score; in the assay with GST-Hu-p50, 4.45 z-score.

With “CCGATTAACATCAGAATACCCCCTGATGTTAATCGGGTCTTGATTCGCTTGACGCTGCTG”, the binding signal with GST-Ap-NF-kB RHD worked out at 7.89 z-score; in assay [2], 5.69 z-score; with GST-Co-NF-kB, 4.84 z-score; with GST-Dm-Relish, 5.26 z-score; with GST-Aq-NF-kB, 5.57 z-score; in the assay with GST-Hu-p50, 5.27 z-score.

Take “CCGATTAACATCAGGACTGCCCCTGATGTTAATCGGGTCTTGATTCGCTTGACGCTGCTG”: the binding signal came to 3.49 z-score with GST-Ap-NF-kB RHD; 4.13 z-score in assay [2]; 3.18 z-score in the assay with GST-Dm-Relish; 7.05 z-score with GST-Aq-NF-kB; 4.09 z-score in the assay with GST-Hu-p50.

As to “CCGATTAACATCAGGAAGATCCCTGATGTTAATCGGGTCTTGATTCGCTTGACGCTGCTG”, the binding signal with GST-Ap-NF-kB RHD is 3.43 z-score; in assay [2] it was 1.84 z-score; with GST-Dm-Relish it was 2.71 z-score; in the assay with GST-Aq-NF-kB it was 5.44 z-score; with GST-Hu-p50, 1.57 z-score.

Turning to “CCGATTAACATCAGGGGGGTTACTGATGTTAATCGGGTCTTGATTCGCTTGACGCTGCTG”, the binding signal with GST-Ap-NF-kB RHD was 7.07 z-score; in assay [2] it was 4.42 z-score; with GST-Co-NF-kB it was 4.24 z-score; with GST-Dm-Relish, 8 z-score; in the assay with GST-Aq-NF-kB, 5.46 z-score; with GST-Hu-p50, 5.29 z-score.

For the sequence “CCGATTAACATCAGAAAATCACCTGATGTTAATCGGGTCTTGATTCGCTTGACGCTGCTG”, the binding signal is 2.77 z-score with GST-Ap-NF-kB RHD; 3.28 z-score in assay [2]; 6.91 z-score with GST-Dm-Relish; 3.39 z-score in the assay with GST-Aq-NF-kB; 5.67 z-score with GST-Hu-p50.

As to “CCGATTAACATCACCCGGGTAAATGATGTTAATCGGGTCTTGATTCGCTTGACGCTGCTG”, the binding signal turned out to be 1.42 z-score with GST-Ap-NF-kB RHD; 1.15 z-score in assay [1]; 2.41 z-score with GST-Co-NF-kB; 1.02 z-score in the assay with GST-Aq-NF-kB; 1.11 z-score with GST-Hu-p50.

On to “CCGATTAACATCACCCTCGAGGGTGATGTTAATCGGGTCTTGATTCGCTTGACGCTGCTG”, for which the binding signal with GST-Ap-NF-kB RHD is 1.01 z-score; in assay [1], 1.78 z-score; with GST-Co-NF-kB, 1.1 z-score; in the assay with GST-Dm-Relish, 1.08 z-score; with GST-Aq-NF-kB, 1.65 z-score; with GST-Hu-p50 it was 2.34 z-score.

“CCGATTAACATCAAAATCACCCCTGATGTTAATCGGGTCTTGATTCGCTTGACGCTGCTG”: the binding signal with GST-Ap-NF-kB RHD came to 4.66 z-score; in assay [2] it was 2.97 z-score; in the assay with GST-Co-NF-kB, 5.02 z-score; with GST-Dm-Relish, 5.22 z-score; in the assay with GST-Aq-NF-kB, 3.41 z-score; with GST-Hu-p50, 4.39 z-score.

For the origin of these results see publication PMC5700166.
